From PubChem BioAssay AID2221 (Broad Institute, 2009)
Out of some 290,000 compounds screened, about 2,200 (0.76%) were called active. Rule as the data show it: active = inhibition above about 30%; inconclusive = no clear call, values can overlap the other calls; inactive = below that. What follows is part of a selection rich in actives, with near analogues and random picks from the rest.

Target: Protein RecA (Mycobacterium tuberculosis (strain ATCC 25618 / H37Rv)) (UniProt P9WHJ3)
Experiment: Mtb RecA intein splicing inhibitors, primary screen, biochemical, fluorescence, HTS (AID 2221);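 also: 0% = vehicle wells and 100% = reference inhibitor control wells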
Conditions: cell-free RecA intein splicing, active compounds read high, concentration not given here

Chain of Protein RecA (Mycobacterium tuberculosis (strain ATCC 25618 / H37Rv)) (P9WHJ3 whole entry, looked up): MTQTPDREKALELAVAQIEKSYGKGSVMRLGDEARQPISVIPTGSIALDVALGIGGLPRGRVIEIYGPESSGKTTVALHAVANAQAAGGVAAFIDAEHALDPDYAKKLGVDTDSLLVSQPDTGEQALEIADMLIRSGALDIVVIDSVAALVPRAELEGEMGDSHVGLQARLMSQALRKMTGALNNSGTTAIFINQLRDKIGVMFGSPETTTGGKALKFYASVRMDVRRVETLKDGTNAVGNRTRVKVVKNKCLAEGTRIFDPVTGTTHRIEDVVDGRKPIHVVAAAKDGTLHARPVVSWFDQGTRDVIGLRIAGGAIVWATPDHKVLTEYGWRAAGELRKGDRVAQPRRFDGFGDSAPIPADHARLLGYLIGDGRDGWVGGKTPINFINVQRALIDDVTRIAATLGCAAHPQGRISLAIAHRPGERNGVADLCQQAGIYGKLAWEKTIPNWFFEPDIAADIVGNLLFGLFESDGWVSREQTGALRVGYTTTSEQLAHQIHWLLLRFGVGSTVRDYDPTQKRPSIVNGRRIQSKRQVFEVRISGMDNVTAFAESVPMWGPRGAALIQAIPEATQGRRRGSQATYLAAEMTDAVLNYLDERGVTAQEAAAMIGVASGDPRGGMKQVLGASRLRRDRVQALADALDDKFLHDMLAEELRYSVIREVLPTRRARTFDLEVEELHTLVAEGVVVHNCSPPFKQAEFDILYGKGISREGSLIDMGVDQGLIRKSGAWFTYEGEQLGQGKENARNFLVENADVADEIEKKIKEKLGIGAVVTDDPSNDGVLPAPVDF

SMILES	inhibition
CCOC(=O)C(CC)Sc1ncnc2c1nnn2-c1ccc(F)cc1 (centres undefined)	36.6% (active)
COc1ccc(-c2nnc(SCC(=O)c3ccc4c(c3)OCCO4)o2)cc1	0.107% (inactive)
CC(=O)Nc1cccc(NC(=O)CSc2nccn2Cc2ccc(F)cc2)c1	-1.4% (inactive)
Cc1ccccc1C(CC(=O)c1cccs1)C(C#N)C#N (centres undefined)	63.2% (active)
O=C(NCCCn1ccnc1)c1cc2c(s1)CCCC2	1.03% (inactive)
S=c1nccc(-c2cc(Cl)sc2Cl)[nH]1	2.58% (inactive)
Cc1cc2[nH]ncc2cc1NC(=S)NC(=O)c1ccccc1	38.6% (active)
CN(C)c1ccc(NC(=O)c2ccncc2)c2ccccc12	32.8% (active)
CCc1c(-c2ccccc2)nc(N)c(C#N)c1-c1cccs1	4.71% (inactive)
Cc1nn(-c2ccccc2)c(C)c1NC(=O)COC(=O)c1cc(Cl)ccc1O	0.496% (inactive)
CC(=O)Oc1ccc(N(C(C)=O)S(=O)(=O)c2ccc3ccccc3c2)cc1Br	36.3% (active)
CCOC(=O)CN1C(=O)C(=O)c2cc(C)ccc21	1.57% (inactive)
CCC(C)NC(=O)CCCc1ccccc1 (centres undefined)	-3.16% (inactive)
CN(C(=O)CSc1nnc(N)s1)c1c(N)n(Cc2ccccc2)c(=O)[nH]c1=O	-0.327% (inactive)
COC(=O)CC1=NN(c2nc(C)cc(C)n2)C(=O)C1	36.2% (active)
COc1cc(OC)c(S(=O)(=O)Nc2ccccc2C(=O)O)cc1S(=O)(=O)Nc1ccccc1C(=O)O	-1.6% (inactive)
O=C(Cc1ccccc1F)NC1CCSc2ccccc21 (centres undefined)	-0.276% (inactive)
CCOCC(=O)NCc1ccc2c(c1)cc(C)n2C	30.1% (active)
O=C1/C(=C/c2ccc3c(c2)OCO3)CCC/C1=C\c1ccc2c(c1)OCO2	30.4% (active)
Cc1nnc(NC(=O)CCCOc2ccccc2)s1	-1.92% (inactive)
CCc1ccc2nc(Nc3ncc(C(C)=O)c(C)n3)nc(C)c2c1	1.55% (inactive)
Cc1cc(C)cc(NC(=O)C2CCN(c3nc(C)cc(C)n3)CC2)c1	-1.54% (inactive)

SMILES	inhibition
O=S(=O)(Nc1ccc(O)c2ccccc12)c1ccc(OC(F)(F)F)cc1	95.2% (active)
Oc1ccc(/C=N/Nc2nc(-c3ccccc3F)nc3ccccc23)c(O)c1	10.7% (inactive)
Cc1[nH][nH]c(=O)c1C(c1ccc(-c2ccc(Cl)cc2)o1)c1c(C)[nH][nH]c1=O	-2.86% (inactive)
COC(=O)c1nc(NC(=O)c2ccc(Cl)cc2)n[nH]1	-2.52% (inactive)
Cc1c(-c2nn(C)c(=O)c3ccccc23)oc2ccc(F)cc2c1=O	88.2% (active)
COCCNC(=O)COc1ccc(N(C)S(=O)(=O)c2ccc3ccccc3c2)cc1	2.67% (inactive)
CCN(CC)c1ccc2cc(C(N)=O)/c(=N\NC(=O)c3ccncc3)oc2c1	-24.7% (inactive)
CCN(CC)S(=O)(=O)c1ccc(Cl)c(NC(=O)c2ccncc2)c1	-0.0873% (inactive)
CC(C(=O)c1ccc(-c2ccccc2)cc1)[n+]1cccc(Br)c1 (centres undefined)	0.227% (inactive)
COc1ccc2c(c1O)-c1cccc3c1[C@@H](C2)N(C)CC3	-6.28% (inactive)
COc1ccc(-c2ccc(Nc3ccc(S(=O)(=O)N4CCCC4)cc3)nn2)cc1OC	-1.08% (inactive)
CCSc1nnc(NC(=O)c2ccc(C)cc2)s1	2.42% (inactive)
COc1cc(/C(=C/c2ccccc2)c2ccccc2)c2c(c1)oc1ccccc12	-0.274% (inactive)
CCc1ccccc1N(CC(=O)NCC1CCCO1)C(=O)CCC(=O)Nc1nccs1 (centres undefined)	-1.77% (inactive)
CCN(CC)C(=O)CN(c1cccc([N+](=O)[O-])c1)S(=O)(=O)c1ccccc1	0.016% (inactive)
COc1cc(/C=C2/C(=O)NN(c3cccc(Cl)c3)C2=O)cc(Br)c1O	9.85% (inactive)
COc1ccccc1/C=N\Nc1cc(C)nc(-n2nc(C)cc2C)n1	0.767% (inactive)
CC(=O)c1ccc(NC(=O)c2ccc3c(Cl)c4c(nc3c2)CCCC4)cc1	-0.115% (inactive)
Cc1cccc(OCC(=O)NCCNC(=O)c2cccnc2)c1	4.34% (inactive)
Cc1[nH]c(C)c(S(=O)(=O)N2CCN(c3cccc(C(F)(F)F)c3)CC2)c1C(=O)N1CCCC1	0.869% (inactive)
CC(=O)c1c(N2CCN(c3ccc(F)cc3)CC2)nc(=S)n(-c2ccccc2)c1C	-0.168% (inactive)
COc1cc(CC(=O)N/N=C/c2ccccc2)c([N+](=O)[O-])cc1OC	-1.27% (inactive)
